# Records with an inconclusive call do not appear. A call without a number means that no potency is given here. Active and inactive are the calls of the source. Calls follow the shape of the dose curve; as a rule, active = well fitted cell-killing curve with a large enough effect in the repeat runs; inconclusive = weak or mixed curves; inactive = flat fitted curve, though single readings scatter.
# Assay: qHTS RealTime-Glo MT Cell Viability Assay in HepG2 cells - 8 hour (AID 1224873); also: nearly all actives have a fitted effect of over 55% in size
# Conditions: RealTime-Glo luminescence; series mostly up to 76.8 µM
# From the text: National Center for Advancing Translational Sciences [NCATS]
# NIH Chemical Genomics Center [NCGC]
# U.S. Environmental Protection Agency [EPA]
# National Institutes of Environmental Health Sciences [NIEHS]
# National Toxicology Program [NTP]
# U.S. Food and Drug Administration [FDA]
# Measure of cell viability is critical in the cell-base assay. Analysis of cell viability is necessary for the characterization of cell responses to cytotoxic drugs and environmental stress. A RealTime-Glo MT Cell Viability Assay to monitor cell viability in real time of continues cell culture during 40 hours of compound treatment was used to screen Tox21 10K library compounds in HepG2 cells. The RealTime-Glo MT Cell Viability Assay is a nonlytic, homogeneous, bioluminescent method to measure cell viability in real time using a simple, plate-based method. The assay involves adding NanoLuc luciferase and a cell-permeant prosubstrate to cells in culture. Viable cells reduce the proprietary prosubstrate to generate a substrate for NanoLuc luciferase. This substrate diffuses from cells into the surrounding culture medium, where it is rapidly used by the NanoLuc Enzyme to produce a luminescent signal. The signal correlates with the number of viable cells, making the assay well suited for cytotoxicity studies.
# Tox21 Assay Protocol Summary:
# The mixture of HepG2 cell suspension and reagents were dispensed at 600cells/6 ul/well in 1536-well tissue culture treated black solid bottom plates using a Multidrop dispenser. After the assay plates were incubated at a 37 C/5% CO2 incubator for 5 hours, 23 nL of compounds dissolved in DMSO, positive and negative controls was transferred to the assay plate by a pintool work station. The plates were incubated at 37 C for 40 hours. The luminescence intensity were measured at 0h, 8h, 16h, 24h, 32h and 40h time points using ViewLux plate reader during compound treatment.
# Potency is read from the fitted curve at half-maximal effect.
row,Structure (SMILES),Potency
1,COP(=O)(OC)O/C(=C/Cl)c1cc(Cl)c(Cl)cc1Cl,inactive
2,BrCCCCBr,inactive
3,CCCCCCCCCCOC(=O)c1ccccc1C(=O)OCCCCCCCCCC,inactive
4,N#Cc1ccc(Cl)cc1,inactive
5,O=C(NC(=O)c1c(F)cccc1F)Nc1cc(Cl)c(Oc2ncc(C(F)(F)F)cc2Cl)c(Cl)c1,inactive
6,Cc1ccc(-c2c(Cl)nc(C#N)n2S(=O)(=O)N(C)C)cc1,inactive
7,O=C(CBr)Nc1ccc(Cl)cc1C(=O)c1ccccc1F,inactive
8,CC1(C)[C@H](C=C(Cl)Cl)[C@@H]1C(=O)O[C@@H](C#N)c1cccc(Oc2ccccc2)c1,inactive
9,O=C(O)COc1ccc(Cl)cc1,inactive
10,C=CCN1CC[C@]23c4c5ccc(O)c4O[C@H]2C(=O)CC[C@@]3(O)[C@H]1C5,inactive
11,C[C@@H]1CC[C@H]2[C@@H](C)C(=O)O[C@@H]3O[C@@]4(C)CC[C@@H]1[C@]32OO4,inactive
12,Clc1ccc(C(OCCN2CCCCC2)c2ccccc2)cc1 (stereo not given),inactive
13,CC(C)(C)C(O)C(Oc1ccc(Cl)cc1)n1cncn1 (stereo not given),inactive
14,CCCCCCCCOC(=O)c1ccc(C(=O)OCCCCCCCC)c(C(=O)OCCCCCCCC)c1,inactive
15,CC(=O)c1cc2c(cc1C)C(C)(C)C(C)CC2(C)C (stereo not given),inactive
16,Oc1ccc(Cl)c(Cl)c1Cl,inactive
17,[CH3][Sn]([CH3])([Cl])[Cl],inactive
18,CCOc1nc(F)cc2nc(S(=O)(=O)Nc3c(Cl)cccc3Cl)nn12,inactive
19,CCOP(=S)(OCC)Oc1cc(Cl)c(Br)cc1Cl,inactive
20,CCCN(CC1CC1)c1c([N+](=O)[O-])cc(C(F)(F)F)cc1[N+](=O)[O-],inactive

row,Structure (SMILES),Potency
1,c1ccc(CN2CCNCC2)cc1,inactive
2,CN1[C@@H]2CC[C@H]1CC(OC(=O)c1cc(Cl)cc(Cl)c1)C2 (stereo not given in full),inactive
3,CC(=O)[C@H]1CC[C@H]2[C@@H]3CC[C@H]4C[C@](C)(O)CC[C@]4(C)[C@H]3CC[C@]12C,inactive
4,CC(C)(OO)c1ccccc1,inactive
5,IC(I)=C(I)I,1550 nM (active)
6,CCOP(O)OCC,inactive
7,CCn1cc[n+](C)c1,inactive
8,COc1cc(CC(C)N)cc2c1OCO2 (stereo not given),inactive
9,CC(=O)NC1CCSC1=O (stereo not given),inactive
10,CCCC(=O)Cl,inactive
11,O=C(CBr)OCc1ccccc1,inactive
12,COC(=O)C(Cl)C(=O)OC,inactive
13,Cl/C=C\Cl,inactive
14,N#C/C(N)=C(/N)C#N,inactive
15,O=C=Nc1ccc(Cl)cc1,inactive
16,Nc1ccc(N=Nc2ccc(-c3ccc(N=Nc4c(S(=O)(=O)O)cc5cc(S(=O)(=O)O)c(N=Nc6ccccc6)c(O)c5c4N)cc3)cc2)c(N)c1,inactive
17,O=[N+]([O-])c1cc(C(F)(F)F)cc([N+](=O)[O-])c1Cl,inactive
18,O=C(O)C1(c2ccc3c(c2)OC[C@H](Cc2ccc(-c4ccccc4)cc2)[C@H]3O)CCCC1,inactive
19,COP(=S)(Oc1cc(Cl)c(Br)cc1Cl)c1ccccc1 (stereo not given),inactive
20,Clc1cc(C(Cl)(Cl)Cl)cnc1Cl,inactive

# Source: PubChem BioAssay (Tox21)
